Results: the supplement of paper PMC12494721
Structures can show the parent of a compound that is named as a salt. A number with no mark means an inactive call.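 Rule for the calls: for the amine columns active = adjusted P below 0.05 in both replicates with a change the same way and a mean fold change under 0.8 or over 1.25; inactive = the rest.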

test system: Ruminococcus gnavus DSM 108212; test: fold change of 2-Phenylethylamine concentration vs plate DMSO controls (fold change (ratio)); higher = more amine produced, active = hit call of the paper (significant change in both replicates, either direction); details: incubation time: 27 h, anaerobic, 37 °C
Outline: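 Each value is the fold change relative to DMSO-only wells on the same plate. Four gut bacterial strains were grown anaerobically in mGAM at 37 °C for 27 h in 80 µL wells, starting at OD 0.1 before a 1:1 dilution, with compounds at 20 µM final (sweeteners 50 µM). Whole cultures were extracted with cold acetonitrile/methanol containing 0.1% formic acid, centrifuged, and amines were quantified by LC–triple-quadrupole MS (dynamic MRM) against external calibration curves with within-batch drift correction. Values are means of 2 biological replicates.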

| SMILES | fold change of 2-Phenylethylamine concentration |
| --- | --- |
| CC(C)(C)NC[C@H](O)c1ccc(O)c(CO)c1 [Levalbuterol hydrochloride] (20 µM) | 0.861 |
| C[N+]1(CCCCC[N+]2(C)CCCC2)CCCC1 [Pentolinium bitartrate] (20 µM) | 0.943 |
| O=C1c2cccc(O)c2C(=O)c2c(O)cccc21 [Danthron] (20 µM) | 0.965 |
| O=C(N/N=C/c1ccc([N+](=O)[O-])o1)c1ccc(O)cc1 [Nifuroxazide] (20 µM) | 0.626 (active) |
| COC(=O)Nc1nc2cc(Sc3ccccc3)ccc2[nH]1 [Fenbendazole] (20 µM) | 1.02 |
| CN(C)CCOC(c1ccccc1)c1ccccc1.Cn1c(=O)c2[nH]c(Cl)nc2n(C)c1=O [Dimenhydrinate] (20 µM) | 1.03 |
| CCc1ccc(C(=O)C(C)CN2CCCCC2)cc1 (stereo unspecified) [Eperisone Hydrochloride] (20 µM) | 1.02 |
| CC12CC3CC(C)(C1)CC(N)(C3)C2 [Memantine hydrochloride] (20 µM) | 1.13 |
| COc1ccc2[nH]cc(CCNC(C)=O)c2c1 [Melatonin] (20 µM) | 0.98 |
| CCC(=O)O[C@]1(C(=O)CCl)[C@@H](C)C[C@H]2[C@@H]3CCC4=CC(=O)C=C[C@]4(C)[C@@]3(F)[C@@H](O)C[C@@]21C [Clobetasol propionate] (20 µM) | 0.936 |
| CC[C@@H](CO)NCCN[C@@H](CC)CO [Ethambutol dihydrochloride] (20 µM) | 1.09 |
